# Results: the supplement of paper PMC7724964
# T1: GGA1 1-157 VHS (domain begin residue: 1, domain end residue: 157), Q9UJY5
# T1 chain: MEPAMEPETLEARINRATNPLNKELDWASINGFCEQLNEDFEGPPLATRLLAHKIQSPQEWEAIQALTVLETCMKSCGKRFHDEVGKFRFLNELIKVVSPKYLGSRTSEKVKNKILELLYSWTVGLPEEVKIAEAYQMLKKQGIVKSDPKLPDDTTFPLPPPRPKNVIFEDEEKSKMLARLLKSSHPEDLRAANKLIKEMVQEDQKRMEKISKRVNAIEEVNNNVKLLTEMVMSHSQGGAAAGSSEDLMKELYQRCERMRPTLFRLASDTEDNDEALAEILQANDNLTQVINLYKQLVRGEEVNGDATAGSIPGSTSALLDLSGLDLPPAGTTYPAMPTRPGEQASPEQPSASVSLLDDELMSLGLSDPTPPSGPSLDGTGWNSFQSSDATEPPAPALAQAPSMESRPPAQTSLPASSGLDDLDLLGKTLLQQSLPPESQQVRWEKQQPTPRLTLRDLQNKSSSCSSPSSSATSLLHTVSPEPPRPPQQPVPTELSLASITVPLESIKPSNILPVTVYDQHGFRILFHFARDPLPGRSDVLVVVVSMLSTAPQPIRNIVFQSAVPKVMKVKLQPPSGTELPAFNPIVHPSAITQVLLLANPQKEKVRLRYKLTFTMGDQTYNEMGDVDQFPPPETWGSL
# T2: GIGYF2 507-602 GYF (domain begin residue: 507, domain end residue: 602), Q6Y7W6
# T2 chain: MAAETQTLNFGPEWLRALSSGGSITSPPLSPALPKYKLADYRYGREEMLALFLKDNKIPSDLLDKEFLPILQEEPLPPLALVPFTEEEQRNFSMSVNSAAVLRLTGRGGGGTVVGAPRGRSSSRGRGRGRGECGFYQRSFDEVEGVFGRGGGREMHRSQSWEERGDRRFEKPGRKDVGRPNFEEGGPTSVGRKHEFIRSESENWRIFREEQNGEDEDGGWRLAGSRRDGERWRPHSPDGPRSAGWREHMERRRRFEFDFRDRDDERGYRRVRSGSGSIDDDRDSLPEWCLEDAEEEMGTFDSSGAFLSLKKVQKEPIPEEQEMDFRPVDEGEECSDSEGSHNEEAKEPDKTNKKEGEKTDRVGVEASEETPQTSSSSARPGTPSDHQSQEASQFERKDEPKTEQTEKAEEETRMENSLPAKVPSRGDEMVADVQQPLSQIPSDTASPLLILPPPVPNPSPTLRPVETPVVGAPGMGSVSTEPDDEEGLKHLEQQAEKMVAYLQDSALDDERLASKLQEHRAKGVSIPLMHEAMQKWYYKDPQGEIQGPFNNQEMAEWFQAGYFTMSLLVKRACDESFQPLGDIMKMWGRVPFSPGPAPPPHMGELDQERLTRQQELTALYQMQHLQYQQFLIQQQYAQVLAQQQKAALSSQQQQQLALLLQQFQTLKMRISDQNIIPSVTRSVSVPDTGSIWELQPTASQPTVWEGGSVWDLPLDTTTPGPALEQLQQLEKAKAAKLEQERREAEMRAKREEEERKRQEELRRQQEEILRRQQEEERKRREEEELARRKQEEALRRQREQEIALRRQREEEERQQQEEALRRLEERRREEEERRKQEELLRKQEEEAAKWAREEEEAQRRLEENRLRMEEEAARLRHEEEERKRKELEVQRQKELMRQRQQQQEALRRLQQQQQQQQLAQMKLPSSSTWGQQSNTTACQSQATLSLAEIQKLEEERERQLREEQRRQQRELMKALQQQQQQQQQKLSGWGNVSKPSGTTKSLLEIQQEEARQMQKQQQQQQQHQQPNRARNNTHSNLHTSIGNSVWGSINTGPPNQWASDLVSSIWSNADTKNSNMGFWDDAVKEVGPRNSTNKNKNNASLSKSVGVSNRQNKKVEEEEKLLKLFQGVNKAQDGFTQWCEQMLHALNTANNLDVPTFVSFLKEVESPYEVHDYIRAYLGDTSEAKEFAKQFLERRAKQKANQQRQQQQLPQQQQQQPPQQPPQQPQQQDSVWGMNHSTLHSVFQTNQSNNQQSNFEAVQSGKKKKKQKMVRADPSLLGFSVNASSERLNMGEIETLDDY
# T3: GIGYF1 448-540 GYF (domain begin residue: 448, domain end residue: 540), O75420
# T3 chain: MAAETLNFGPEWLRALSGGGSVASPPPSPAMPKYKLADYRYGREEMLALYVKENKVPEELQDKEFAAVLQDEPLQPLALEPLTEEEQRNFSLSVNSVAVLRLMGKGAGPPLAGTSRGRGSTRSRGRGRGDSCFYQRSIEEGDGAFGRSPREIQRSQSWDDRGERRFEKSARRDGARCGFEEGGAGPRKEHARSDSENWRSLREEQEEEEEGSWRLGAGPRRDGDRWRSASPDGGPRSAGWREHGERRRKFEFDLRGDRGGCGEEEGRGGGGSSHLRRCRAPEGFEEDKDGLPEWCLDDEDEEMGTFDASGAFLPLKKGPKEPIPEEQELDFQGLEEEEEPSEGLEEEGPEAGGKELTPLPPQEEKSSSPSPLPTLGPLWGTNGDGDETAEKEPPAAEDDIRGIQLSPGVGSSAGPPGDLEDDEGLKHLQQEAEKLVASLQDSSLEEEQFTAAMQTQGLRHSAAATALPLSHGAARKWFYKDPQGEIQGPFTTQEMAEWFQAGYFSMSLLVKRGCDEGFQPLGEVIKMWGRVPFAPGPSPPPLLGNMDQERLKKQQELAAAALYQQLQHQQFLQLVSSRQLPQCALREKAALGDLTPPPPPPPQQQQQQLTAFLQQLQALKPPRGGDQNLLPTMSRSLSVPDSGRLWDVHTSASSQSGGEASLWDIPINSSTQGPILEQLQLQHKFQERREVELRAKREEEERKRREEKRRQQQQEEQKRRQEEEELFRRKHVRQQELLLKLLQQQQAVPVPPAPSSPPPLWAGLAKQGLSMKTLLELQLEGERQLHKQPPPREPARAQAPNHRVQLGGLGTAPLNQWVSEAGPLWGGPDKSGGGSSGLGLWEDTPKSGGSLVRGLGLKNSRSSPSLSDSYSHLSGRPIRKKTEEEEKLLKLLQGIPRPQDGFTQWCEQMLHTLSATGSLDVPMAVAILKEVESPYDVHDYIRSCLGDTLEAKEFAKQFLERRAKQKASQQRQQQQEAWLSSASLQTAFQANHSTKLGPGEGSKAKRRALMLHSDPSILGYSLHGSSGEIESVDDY
# T4: SPRED2 1-124 WH1 (domain begin residue: 1, domain end residue: 124), Q7Z698
# T4 chain: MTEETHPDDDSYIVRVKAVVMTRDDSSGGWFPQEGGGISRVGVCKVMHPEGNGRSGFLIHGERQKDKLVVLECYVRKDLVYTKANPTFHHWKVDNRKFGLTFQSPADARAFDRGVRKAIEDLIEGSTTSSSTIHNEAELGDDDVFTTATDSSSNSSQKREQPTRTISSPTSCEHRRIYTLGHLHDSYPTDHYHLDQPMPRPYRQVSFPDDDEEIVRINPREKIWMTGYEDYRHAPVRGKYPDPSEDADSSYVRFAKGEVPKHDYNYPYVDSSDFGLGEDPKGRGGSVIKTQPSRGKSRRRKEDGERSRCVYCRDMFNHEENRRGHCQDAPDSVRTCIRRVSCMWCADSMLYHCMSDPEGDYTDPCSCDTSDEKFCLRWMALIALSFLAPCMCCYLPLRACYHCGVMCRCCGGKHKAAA
# T5: FKBP3 109-224 FKBP_C (domain begin residue: 109, domain end residue: 224), Q00688
# T5 chain: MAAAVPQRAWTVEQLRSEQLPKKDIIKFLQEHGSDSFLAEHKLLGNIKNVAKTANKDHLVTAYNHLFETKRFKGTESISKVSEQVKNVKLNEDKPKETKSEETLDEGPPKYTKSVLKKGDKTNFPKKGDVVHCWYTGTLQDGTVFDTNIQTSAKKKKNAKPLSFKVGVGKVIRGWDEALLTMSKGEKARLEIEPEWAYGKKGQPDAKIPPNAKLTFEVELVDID
# T6: FRS3 12-117 IRS (domain begin residue: 12, domain end residue: 117), O43559
# T6 chain: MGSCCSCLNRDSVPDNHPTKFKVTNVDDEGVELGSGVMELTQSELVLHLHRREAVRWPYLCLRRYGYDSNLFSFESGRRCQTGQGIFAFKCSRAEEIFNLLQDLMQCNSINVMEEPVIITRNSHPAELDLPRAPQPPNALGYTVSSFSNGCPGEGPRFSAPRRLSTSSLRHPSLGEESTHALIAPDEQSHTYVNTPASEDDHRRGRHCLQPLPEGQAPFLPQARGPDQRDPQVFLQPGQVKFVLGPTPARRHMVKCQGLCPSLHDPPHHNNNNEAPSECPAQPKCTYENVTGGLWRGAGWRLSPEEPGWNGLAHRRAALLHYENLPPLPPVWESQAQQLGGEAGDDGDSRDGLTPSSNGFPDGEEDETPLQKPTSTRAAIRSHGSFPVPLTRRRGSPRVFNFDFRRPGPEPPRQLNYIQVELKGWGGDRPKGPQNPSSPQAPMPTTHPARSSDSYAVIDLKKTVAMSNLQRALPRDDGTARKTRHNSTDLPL
# Target: GGA3 1-153 VHS (domain begin residue: 1, domain end residue: 153)
# Test: phage ELISA signal ratio (GST-PRM binding over GST background); higher = stronger binding of peptide-phage to the PRM
# Procedure, shortened: (§1)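 Each value is the phage ELISA signal on the glutathione S-transferase (GST)-domain fusion divided by the signal on GST alone. Human peptide recognition domains were expressed in 96-well plates, fused to the C-terminus of GST, and selected against an M13 phage library carrying randomized, cysteine-free, glycine-flanked hexadecapeptides on the gene-8 major coat protein. After five selection rounds, approximately 48 individual clones from rounds 4 and 5 were tested by phage ELISA, and positive clones were sequenced.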
row,Binder,phage ELISA signal ratio
1,EMDVEMWFPHFMNHSF,34.5
2,QTDDPMWIPHQWFQAG,23.1
3,WHGQEADDVQMLWHWS,5.39
4,MEPFTTWDQLPWWMQE,12.9
5,PDTELIDVHQWRTSQW,22.1
6,EYLQIPVHHVDGIWSV,10.8
7,SDVPPWWYHEPITGPM,17.8
8,HVEQWWTTESWPNWYT,15.3
9,MDWTILDFPYQNWPRS,13.9
10,HSQWWVGPEQPWGQVQ,12.2

# Target: T1, GGA1 1-157 VHS (domain begin residue: …
# Test: as above
# Procedure, shortened: as §1
row,Binder,phage ELISA signal ratio
1,PQIQWYMDDILLVPTI,15.5
2,QTMTWEARDPSKMLEL,12.5
3,WGHYEEDQMFVFMDHE,19.8
4,GEMDDPMMHFSWVAMW,12.6
5,VNNQWDNDVPMLSMFA,16.4
6,TMHHDDQLLDLYSVRK,18.5

# Target: GGA3 579-723 Alpha_adaptinC2 (domain begin residue: 579, domain end residue: 723)
# Test: as above
# Procedure, shortened: as §1
row,Binder,phage ELISA signal ratio
1,DTWMWGGYVSHTVQPY,23.1
2,SFTWDSFESYVEPWKY,9.04
3,DEWGQWQLHESVFLME,27.9
4,DWSQWQTAAMEEMITW,18.5

# Target: T2, GIGYF2 507-602 GYF (domain begin …
# Test: as above
# Procedure, shortened: as §1
row,Binder,phage ELISA signal ratio
1,NMFMPPGFAPQQVQMH,13.9
2,EGMGPPGFWVGSDLRG,14.7
3,SEVHPPGFAQEHHIMQ,23.9

# Target: T3, GIGYF1 448-540 GYF (domain begin …
# Test: as above
# Procedure, shortened: as §1
row,Binder,phage ELISA signal ratio
1,SAPPGYQTGLLMAEYR,7.85
2,DHWGPPGLTWHVMERA,10.1

# Target: T4, SPRED2 1-124 WH1 (domain begin residue: …
# Test: as above
# Procedure, shortened: as §1
row,Binder,phage ELISA signal ratio
1,SAPPGYQTGLLMAEYR,3.46

# Target: T5, FKBP3 109-224 FKBP_C (domain begin …
# Test: as above
# Procedure, shortened: as §1
row,Binder,phage ELISA signal ratio
1,VGQGVFLDWKPGRDVN,17.5

# Target: T6, FRS3 12-117 IRS (domain begin residue: …
# Test: as above
# Procedure, shortened: as §1
row,Binder,phage ELISA signal ratio
1,VGQGVFLDWKPGRDVN,10.6
2,SRWVQIMHNGEETDSY,16.9
